# In PMC5540273 (PLoS ONE, 2017):
# Legend:
# Details in all cases: concentration: 1 μM, replicates: in singlicate; n = 1
# TSSK3 = test system: TSSK3
# TTK = test system: TTK
# TXK = test system: TXK
# [1] = test system: TYK2(JH1domain-catalytic)
# [2] = test system: TYK2(JH2domain-pseudokinase)
# TYRO3 = test system: TYRO3
# ULK1 = test system: ULK1
# ULK2 = test system: ULK2
# ULK3 = test system: ULK3
# VEGFR2 = test system: T1, VEGFR2
# T1 construct: gene KDR
# VPS34 = test system: T2, VPS34
# T2 construct: gene PIK3C3
# VRK2 = test system: VRK2
# WEE1 = test system: WEE1
# WEE2 = test system: WEE2
# WNK1 = test system: WNK1
# WNK2 = test system: WNK2
# WNK3 = test system: WNK3
# WNK4 = test system: WNK4
# YANK1 = test system: T3, YANK1
# T3 construct: gene STK32A
# YANK2 = test system: T4, YANK2
# T4 construct: gene STK32B
# 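Note: KINOMEscan kinase panel screen.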
SMILES,%Inh (TSSK3),%Inh (TTK),%Inh (TXK),%Inh [1],%Inh [2],%Inh (TYRO3),%Inh (ULK1),%Inh (ULK2),%Inh (ULK3),%Inh (VEGFR2),%Inh (VPS34),%Inh (VRK2),%Inh (WEE1),%Inh (WEE2),%Inh (WNK1),%Inh (WNK2),%Inh (WNK3),%Inh (WNK4),%Inh (YANK1),%Inh (YANK2)
Nc1nc(-c2ccc3c(N)n[nH]c3c2)cc(N2CCCC2)n1 [GSK2227430],17%,11%,0%,0%,46%,0%,0%,0%,2%,0%,0%,0%,35%,0%,0%,0%,8%,0%,0%,0%
O=C1Cc2cc(Nc3nc(NCc4cccc(S(=O)(=O)C(F)(F)F)c4)ncc3C(F)(F)F)ccc2N1,9%,0%,4%,25%,0%,3%,3%,26%,12%,0%,0%,23%,0%,0%,0%,6%,0%,0%,0%,0%
[2H]C([2H])(c1cccc(C(F)(F)F)c1C)n1ccn2c(=O)nc(N3CCOCC3)cc12 [GSK2336394],14%,0%,0%,71%,13%,0%,0%,0%,8%,0%,0%,0%,9%,10%,7%,0%,28%,36%,11%,0%
Cc1cccc(Cn2ccn3c(=O)cc(N4CCOCC4)nc23)c1 [GSK2297542],17%,62%,0%,0%,26%,8%,2%,0%,10%,0%,94.6%,0%,22%,22%,9%,6%,12%,8%,20%,0%
C[C@@H](Oc1cc(-n2cnc3ccc(NC(=O)NC(C)(C)C)cc32)sc1C(N)=O)c1ccccc1Cl [GSK346294],21%,0%,0%,8%,0%,0%,0%,0%,15%,3%,0%,5%,5%,12%,14%,25%,33%,0%,0%,0%
NS(=O)(=O)CCc1cccc(Nc2nccc(-c3c(-c4cccc(NC(=O)c5c(F)cccc5F)c4)nn4ccccc34)n2)c1 [GSK336735],23%,26%,90.1%,98.7%,18%,100%,0%,0%,3%,90%,0%,0%,0%,0%,0%,6%,18%,12%,23%,77%
COc1ccc(S(=O)(=O)NC2CCN(c3cc(C)nc(Nc4cccc(C#N)c4)n3)CC2)cc1.O=C(O)C(F)(F)F [GSK1653539],0%,0%,0%,0%,6%,0%,0%,0%,23%,0%,0%,0%,17%,6%,15%,0%,38%,12%,4%,0%
c1ccc(-c2n[nH]cc2-c2ccnc3ccccc23)nc1 [GW271431],22%,4%,4%,17%,10%,0%,0%,0%,1%,12%,20%,0%,9%,2%,7%,11%,15%,0%,19%,4%
